The inhibition is the change of the read-out against control, counted positive when it falls.

Hit rate of the full screen: of about 330,000 compounds, about 4,900 (1.5%) were called active. Many of the other results were omitted from the sample, so actives are more common in it than they were. A number with no mark means an inactive call.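 The calls were made as follows: active = inhibition above the mean inhibition across the screen plus 3 SD (cut at about 25% in these data); inactive = the rest.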

In this test the target is Platelet-activating factor acetylhydrolase (Homo sapiens) (UniProt Q13093). Nature of the test: inhibition of plasma PAF acetylhydrolase – biochemical, fluorescence polarization, human, primary screen (AID 463082).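 Also: inhibitors block binding of the rhodamine activity-based probe so polarization drops; 0% = enzyme with DMSO and 100% = wells lacking pPAFAH.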 The note with it: recombinant pPAFAH, FP-rhodamine probe fluorescence polarization; at 3.39 µM; active compounds read high. Background: Fluorescence polarisation rises when a labelled molecule tumbles more slowly, as on binding a larger partner.
Sequence of Platelet-activating factor acetylhydrolase (Homo sapiens) (Q13093 whole entry, looked up): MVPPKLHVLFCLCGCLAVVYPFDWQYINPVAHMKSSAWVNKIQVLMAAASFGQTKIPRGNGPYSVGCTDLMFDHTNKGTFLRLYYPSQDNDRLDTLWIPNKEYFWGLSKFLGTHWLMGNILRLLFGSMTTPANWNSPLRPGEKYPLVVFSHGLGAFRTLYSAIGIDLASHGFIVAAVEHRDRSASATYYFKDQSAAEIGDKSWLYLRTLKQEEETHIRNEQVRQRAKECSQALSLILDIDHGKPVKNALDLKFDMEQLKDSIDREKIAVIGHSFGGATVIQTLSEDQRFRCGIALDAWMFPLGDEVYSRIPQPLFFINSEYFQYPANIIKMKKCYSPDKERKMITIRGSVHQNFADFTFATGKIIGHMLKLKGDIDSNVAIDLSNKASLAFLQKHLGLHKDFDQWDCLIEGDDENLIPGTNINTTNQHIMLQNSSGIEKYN
Take `O=C(CSc1ccc(-c2ccc(Br)cc2)nn1)NCC1CCCO1` (stereo not drawn): the inhibition was 3.46%.

Regarding `CN=C1S/C(=C\c2c(OC)cc(OC)cc2OC)C(=O)N1C`, the inhibition was -0.42%.

Take `N#Cc1c(NC(=O)C2CCCO2)sc2c1CCCCC2` (stereo not drawn): the inhibition was -1.14%.

Regarding `CCOC(=O)c1ccc2c(c1)nc(SCC(=O)NC(C)C)n2CC`, the inhibition was 3.79%.

`CC[C@]12c3[nH]c4cc(CCC(=O)N(C)C)ccc4c3CCN1C(=O)[C@@H](CC(=O)NCCCn1ccnc1)C[C@@H]2C(=O)N1CCN(C(=O)C2CC2)CC1`: the inhibition is -6.7%.

As to `CCOC(=O)C(C)Oc1cccc2c(=O)n(CC(=O)NCCc3ccc(OC)c(OC)c3)ccc12` (stereo not drawn), the inhibition is 0.87%.

Take `COCC(C)NC(=O)c1ccc(Cl)c(Cl)c1` (stereo not drawn): the inhibition was 4.84%.

`O=C(NCCc1ccco1)c1nn(Cc2ccccc2)c(=O)c2ccccc12`: the inhibition was 1.41%.

Consider `CN(C(=O)COC(=O)c1cc(-c2ccco2)nc2ccccc12)C1CCS(=O)(=O)C1` (stereo not drawn), for which the inhibition is 30.1% (active).

On to `O=C(c1ccco1)N(Cc1nc2ccccc2c(=O)[nH]1)C1CCCC1`, for which the inhibition is 2.71%.

Turning to `COc1cccc(COC(=O)C2CCN(S(=O)(=O)c3cccs3)CC2)c1OC`, the inhibition is 0.21%.

For the compound `COc1cccc(/C=N/NC(=O)c2[nH]nc3c2CCc2ccccc2-3)c1O`, the inhibition is 43.7% (active).

As to `CCN(CC(=O)Nc1ccc(OC)cc1)C(=O)c1ccc(=O)n(Cc2ccccc2)n1`, the inhibition was -1.18%.

As to `CN(Cc1cccs1)C(=O)CN1C(=O)c2ccccc2S1(=O)=O`, the inhibition is 4.08%.

Regarding `CC1=C(/C=C/C(C)=C/C=C/C(C)=C/C=C/C=C(C)/C=C/C=C(C)/C=C/C2=C(C)CCCC2(C)C)C(C)(C)CCC1`, the inhibition was 18.3%.

As for `CCN(CC)C(=O)[C@H]1C[C@H](CC(=O)NCC23CC4CC(CC(C4)C2)C3)C(=O)N2CCc3c([nH]c4cc(CCC(=O)N(C)C)ccc34)[C@]12C`, the inhibition was 27.5% (active).

`Cc1ccc(NC(=O)Cc2nc(COC(=O)C(C)NS(=O)(=O)c3ccc(C)cc3)cs2)cc1` (stereo not drawn): the inhibition was 32.8% (active).

For the compound `CN(C)c1ccc(C(=S)N2CCN(C(=S)Nc3ccc(Cl)cc3)CC2)cc1`, the inhibition is 1.77%.

Regarding `CCC(=O)Nc1ccccc1N1CCN(S(C)(=O)=O)CC1`, the inhibition is 1.48%.

For the compound `CCOC(=O)c1ccc(NC(=O)C2CC(=O)N(c3ccc4c(c3)OCCO4)C2)cc1` (stereo not drawn), the inhibition was 29.3% (active).

Regarding `Cc1cccc(CCNS(=O)(=O)c2ccc3c(c2)NC(=O)CO3)c1`, the inhibition was 9.07%.

On to `CC(NS(=O)(=O)c1ccc(OCC(=O)N2CCCC2)cc1)c1ccccc1` (stereo not drawn), for which the inhibition is 14.5%.

As for `COc1ccc(Cl)cc1NC(=O)COC(=O)C(CC(C)C)N1C(=O)C2CC=CCC2C1=O` (stereo not drawn), the inhibition is -2.85%.

In the case of `Cc1noc(C)c1NC(=O)Nc1ccc2c(c1)C(=O)N([C@H](C)CO)C[C@H](C)[C@@H](CN(C)C(=O)Nc1ccc(C(F)(F)F)cc1)O2`, the inhibition is -10.3%.

Consider `COc1ccc(-c2csc3ncnc(N4CCN(S(=O)(=O)c5cccc(F)c5)CC4)c23)cc1`, for which the inhibition is 3.15%.

In the case of `O=C(CNC(=O)C1COc2ccccc2O1)N/N=C/c1cc(Br)c(O)c(Br)c1` (stereo not drawn), the inhibition was 26.3% (active).

Take `O=C(NCc1ccc(F)cc1)C1CCC(CNc2c(N3CCOCC3)c(=O)c2=O)CC1` (stereo not drawn): the inhibition was 1.22%.

As to `CCN(CCCNC(=O)CCn1c(=O)[nH]c2ccsc2c1=O)c1ccccc1`, the inhibition is 4.5%.

As for `CCOC(=O)C1(Cc2ccc(Cl)cc2)CCN(C(=O)C2=NNC(=O)CC2)CC1`, the inhibition is 1.54%.

As for `COc1ccc(N(CC(=O)Nc2cc(OC)cc(OC)c2)S(=O)(=O)c2c(C)n[nH]c2C)cc1`, the inhibition is 1.91%.

In the case of `O=C(CCCN1C(=O)/C(=C\c2ccco2)SC1=S)Nc1cccc2ccccc12`, the inhibition is 27.9% (active).

For `CN1CCN(c2ccc(S(=O)(=O)N3CCCCC3)cc2NC(=O)Cc2ccccc2F)CC1`, the inhibition is -3.62%.

Consider `COc1ccc(CCOC(=O)CNC(=O)c2ccc(Cl)cc2Cl)cc1`, for which the inhibition is -0.13%.

Consider `CN(CC(=O)NC1CCCCC1)S(=O)(=O)c1cccc2cccnc12`, for which the inhibition was 14.6%.

For the compound `COc1ccc(-c2nn(-c3ccccc3)cc2/C=C\C(=O)Nc2ccc(C(=O)O)cc2)cc1`, the inhibition was -67.2%.

Consider `CC(C)C(O)C1CCN(Cc2nc(Cc3ccccc3Cl)no2)CC1` (stereo not drawn), for which the inhibition was 1.22%.

`Cn1cccc1C(C#N)c1ccccc1C#N` (stereo not drawn): the inhibition is 6.28%.

Turning to `Oc1ccc2ccccc2c1N=Nc1nccs1`, the inhibition is 17.6%.

With `CCOC(=O)c1c(-c2ccccc2)oc2cc(Br)c(O)c(C=O)c12`, the inhibition is 30.1% (active).

In the case of `CCN1/C(=C\c2ccc3ccccc3[n+]2CC)Sc2cc(C)ccc21`, the inhibition is 36.3% (active).

Turning to `COc1cc(NC(=O)CCS(=O)(=O)c2ccc3c(c2)oc(=O)n3C)cc(OC)c1`, the inhibition is 3.91%.

Turning to `COc1ccccc1N1CC(C(=O)NCCN2C(=O)S/C(=C\c3cccnc3)C2=O)CC1=O` (stereo not drawn), the inhibition is 4.51%.

As to `COc1cccc(/C=N/Nc2ccc(Cl)nn2)c1`, the inhibition is -0.67%.

For the compound `Cc1ccccc1C(=O)NC(=S)Nc1ccc(N2CCN(C(=O)c3ccccc3)CC2)cc1`, the inhibition is 8.73%.

On to `CCCc1cc(=O)[nH]c(SCC(=O)N2C(C)CCCC2C)n1` (stereo not drawn), for which the inhibition was 8.03%.

Consider `O=C(COC(=O)COc1cccc(F)c1)NCC1CCCCC1`, for which the inhibition was 7.16%.

For the compound `c1ccc(CSc2nnc(-c3ccco3)c(-c3ccco3)n2)cc1`, the inhibition was 62% (active).

Turning to `O=C(COC(=O)Cc1ccc(Br)cc1)Nc1ccc(N2CCOCC2)cc1`, the inhibition is 6.93%.

Turning to `O=C(Nc1cccn(Cc2c(Cl)cccc2Cl)c1=O)c1ccc(Cl)cc1`, the inhibition is -3.34%.

`Cc1ccc(C(=O)O)cc1-c1ccc(/C=C2\SC(=O)N(CC(=O)Nc3ccc4c(c3)OCO4)C2=O)o1`: the inhibition is 30.2% (active).

For `COc1cc(/C=N/NC(=O)c2cc(C)n(-c3ccc(F)cc3)c2C)cc(OC)c1O`, the inhibition is 9.67%.

`COc1ccc(NS(=O)(=O)c2cccc(C(=O)NCCc3ccc(S(N)(=O)=O)cc3)c2)cc1`: the inhibition is 26.8% (active).

Regarding `Cn1c(=O)c2c(ncn2CC(=O)N/N=C/c2cn[nH]c2-c2ccc(F)cc2)n(C)c1=O`, the inhibition was 1.61%.

Regarding `C/C=C/C(=O)OCc1csc(CC(=O)Nc2ccccc2C)n1`, the inhibition is -0.07%.

On to `CCc1ccc(C(CNc2nc(C(F)(F)F)nc3ccccc23)N(C)C)cc1` (stereo not drawn), for which the inhibition was -1.56%.

As for `O=C1C=C(c2cccc(Cl)c2O)C[C@@H](c2ccc(F)cc2)C1`, the inhibition was 4.07%.

Consider `Cc1cc(O)c(Sc2ccccc2)c(=O)o1`, for which the inhibition is 3.25%.

With `CC(=O)c1ccc(-c2ccc(Cn3c(C)nc4cc(N)c(C)nc43)cc2)cc1`, the inhibition is 3.76%.

Take `COC(=O)C1(CCSC)NC(c2ccc(OC)cc2OC)C2C(=O)N(c3cccc(C(C)=O)c3)C(=O)C21` (stereo not drawn): the inhibition was 8.06%.

For `CCN(CCCNC(=O)c1ccc2c(c1)NC(=O)CN2C)c1cccc(C)c1`, the inhibition was 28% (active).

With `CCC(=C/c1sc2ccc3ccccc3c2[n+]1C)/C=C1\Sc2ccc3ccccc3c2N1C`, the inhibition is 32.4% (active).

On to `CCC1CCCCN1C(=S)NC(=O)c1ccco1` (stereo not drawn), for which the inhibition was -4.39%.

Turning to `Cc1cc2nc(C(F)(F)F)cc(-c3cccs3)n2n1`, the inhibition is -3.12%.

Turning to `COc1ccc(S(=O)(=O)NCc2cccnc2)cc1NC(=O)c1ccc(C)cc1`, the inhibition was 0.8%.

Take `C=CC[C@@H](CC(=O)N[C@@H](CO)Cc1ccccc1)C(=O)NCCOC(=O)[C@@H](CC=C)CC(=O)OC(C)(C)C`: the inhibition is 1.4%.

For the compound `Cc1ccc(C2C3=C(Nc4[nH]n(-c5ccccc5)c(=O)c42)c2ccccc2C3=O)cc1` (stereo not drawn), the inhibition was 34.5% (active).

For the compound `COc1cc2ccccc2cc1C(=O)Nc1ccc(N2CCOCC2)cc1`, the inhibition is 11.2%.

Consider `CCn1c(Cc2cccs2)nnc1SCC(=O)c1ccc(C)cc1`, for which the inhibition is 9.49%.

`Cc1ccsc1C(=O)OCC(=O)Nc1cccc(F)c1`: the inhibition was 31.5% (active).

As for `CCn1c(N)c(Br)c(=O)[nH]c1=O`, the inhibition is 0.06%.

For the compound `COc1ccc(S(=O)(=O)N(C)CC(=O)N2CCCC2)cc1`, the inhibition was -1%.

As to `CC(=O)c1c(C)[nH]c(C(=O)COC(=O)c2cccc(S(=O)(=O)N(C)c3ccccc3)c2)c1C`, the inhibition is -1.03%.

On to `Cc1cccc(COc2ccccc2/C=N/Nc2ccc([N+](=O)[O-])cc2)c1`, for which the inhibition is 18%.

Take `Cc1ccc(-n2c(C)cc(/C=C(\C#N)C(=O)NCC3CCCO3)c2C)cc1` (stereo not drawn): the inhibition was 68.5% (active).

As for `COc1ccc(OC)c(NC(=O)C2CCCN2S(=O)(=O)c2cccc3nsnc23)c1` (stereo not drawn), the inhibition was 1.9%.

`CC1Cc2ccccc2N1S(=O)(=O)c1cccc(C(=O)OCC(=O)N2CCOCC2)c1` (stereo not drawn): the inhibition is 8.16%.

On to `O=C(NCCN1CCOCC1)c1cccc(S(=O)(=O)Nc2ccc(F)cc2)c1`, for which the inhibition was 22.9%.

Turning to `CC(C)n1cnc2c(NCc3ccccc3)cc(OCC3CCN(C)CC3)cc21`, the inhibition was 11.1%.

As to `CC(NS(=O)(=O)c1ccc(Br)cc1)C(=O)NCC1CCCO1` (stereo not drawn), the inhibition is 1.93%.

For `O=c1[nH]cnc2c1c(-c1ccccc1)cn2-c1ccc(F)cc1`, the inhibition is 29.6% (active).

Regarding `O=C(COc1cccc2ccccc12)Nc1cc(S(=O)(=O)N2CCOCC2)ccc1N1CCOCC1`, the inhibition is 9.7%.

On to `COc1cccc(CNC(=O)CCC2CCCN(C(=O)c3ccoc3C)C2)c1` (stereo not drawn), for which the inhibition was 5.56%.

For `Cc1cccc(C(=O)O)c1[N+](=O)[O-]`, the inhibition is 1.3%.

Regarding `Cc1ccc(S(=O)(=O)N(CC(=O)Nc2cccnc2)c2ccc(Br)cc2)cc1`, the inhibition was 3.28%.

Turning to `Cc1cc(C(=O)CSc2nc(N)cc(=O)[nH]2)c(C)n1Cc1ccco1`, the inhibition is 13.6%.

Regarding `O=C(NN=Cc1ccc(N2CCOCC2)cc1)c1cc2ccccc2cc1O`, the inhibition is 23.5%.

For `O=C(Nc1ccc(F)c([N+](=O)[O-])c1)C1CCCO1` (stereo not drawn), the inhibition was -1.09%.

For `CCCn1c(SCC(=O)c2ccc3c(c2)OCCO3)nnc1C(C)C`, the inhibition was 3.84%.

These data come from PubChem BioAssay AID463082 (The Scripps Research Institute Molecular Screening Center, 2010).
